tim23-1 inh: tim23-1 yeast growth inhibition; inhibition, % at 20 µM; S. cerevisiae tim23-1 growth, BacTiter-Glo luminescence, 24 h; 330,000 compounds, 1.3% hits;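 active = growth inhibition of the mutant yeast at or above 50%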;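 also: temperature-sensitive mutant grown at 25 °C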
Mdm2-MdmX inh: disrupts the human Mdm2-MdmX interaction. O15151+Q00987. SaOS-2 split-luciferase Mdm2/MdmX complementation, luminescence. inhibition, % at 8 µM. 330,000 compounds, 3% hits;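 active = inhibition of at least 50% at 8 µM in the primary screen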
Target sequence (O15151 whole entry, looked up): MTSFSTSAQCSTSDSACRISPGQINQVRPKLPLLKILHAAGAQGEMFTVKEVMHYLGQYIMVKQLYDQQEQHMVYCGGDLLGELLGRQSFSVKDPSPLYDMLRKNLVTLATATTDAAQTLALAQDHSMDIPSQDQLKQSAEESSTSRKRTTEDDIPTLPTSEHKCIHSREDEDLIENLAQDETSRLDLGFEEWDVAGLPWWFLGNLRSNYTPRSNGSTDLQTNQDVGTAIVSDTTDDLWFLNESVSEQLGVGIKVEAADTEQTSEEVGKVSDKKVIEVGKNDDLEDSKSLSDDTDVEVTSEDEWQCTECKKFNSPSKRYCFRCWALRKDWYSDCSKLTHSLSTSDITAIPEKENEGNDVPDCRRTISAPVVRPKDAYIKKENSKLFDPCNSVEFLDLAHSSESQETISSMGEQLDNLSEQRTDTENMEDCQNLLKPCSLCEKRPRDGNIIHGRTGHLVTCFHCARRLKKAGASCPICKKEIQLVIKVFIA
Target sequence (Q00987 whole entry, looked up): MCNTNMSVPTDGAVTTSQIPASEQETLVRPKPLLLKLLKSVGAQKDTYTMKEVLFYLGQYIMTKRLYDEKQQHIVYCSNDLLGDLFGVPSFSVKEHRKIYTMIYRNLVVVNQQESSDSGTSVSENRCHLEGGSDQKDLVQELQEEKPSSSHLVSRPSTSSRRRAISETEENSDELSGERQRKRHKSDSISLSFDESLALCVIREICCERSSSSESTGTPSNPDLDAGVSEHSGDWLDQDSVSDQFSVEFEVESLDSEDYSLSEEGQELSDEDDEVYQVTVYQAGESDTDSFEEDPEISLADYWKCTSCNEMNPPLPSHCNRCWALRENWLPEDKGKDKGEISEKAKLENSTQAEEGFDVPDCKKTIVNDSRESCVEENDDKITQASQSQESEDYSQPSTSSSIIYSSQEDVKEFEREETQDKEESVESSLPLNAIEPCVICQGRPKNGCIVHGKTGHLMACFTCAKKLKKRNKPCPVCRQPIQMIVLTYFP
MPTP block: permeability transition pore inhibition. AID 602449. inhibition, % at 10 µM. 360,000 compounds, 1.4% hits. isolated mouse mitochondria, Ca2+ swelling absorbance, 30 min;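 active = inhibition of 50% or more, scaled per plate between neutral and stimulator controls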
tim10-1 inh: tim10-1 yeast growth inhibition; 330,000 compounds, 2.2% hits; S. cerevisiae tim10-1 ts strain growth, BacTiter-Glo, 24 h; inhibition, % at 20 µM;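 active = inhibition of at least 40%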;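 also: mutant grown at 25 °C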
TIM10 inh: inhibits growth of TIM10 yeast strain; S. cerevisiae TIM10 strain growth, BacTiter-Glo luminescence, 24 h; inhibition, % at 10 µM; 330,000 compounds, 1.4% hits;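 active = inhibition of 40% or more at the single tested concentration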;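 also: wild-type TIM10 isogenic control strain grown at permissive 25 °C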
tim10-1 confirm: tim10-1 yeast growth inhibition, confirmed; S. cerevisiae tim10-1 ts strain growth, BacTiter-Glo, 24 h; shares compounds with tim10-1 inh; inhibition, % at 20 µM; 7,400 compounds, 56% hits; AID 463213;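 active = inhibition of yeast growth at or above a set limit in either of two repeat tests at 20 µM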;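 also: tim10-1 mutant grown at permissive 25 °C to find synthetic lethal compounds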
TIM10 conf: TIM10 yeast growth inhibition, confirmed | shares compounds with TIM10 inh | S. cerevisiae tim10 strain growth, BacTiter-Glo luminescence, 24 h | inhibition, % at 10 µM | 4,600 compounds, 63% hits | AID 463215;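 active = inhibition of yeast growth at or above a set limit in either of two replicates at 10 µM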; also: this counterscreen used the strain with wild-type TIM10
tim23-1 confirm: confirmation of tim23-1 mutant yeast growth inhibitors; S. cerevisiae tim23-1 growth, BacTiter-Glo luminescence, 24 h; 4,400 compounds, 83% hits; shares compounds with tim23-1 inh; inhibition, % at 20 µM;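 active = inhibition above about 39% in either of two replicate wells at 20 µM, limit read from the data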;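 also: temperature-sensitive tim23-1 mutant grown at 25 °C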
Mdm2 MdmX conf: confirmation of human Mdm2/MdmX interaction inhibitors; shares compounds with Mdm2-MdmX inh; 10,000 compounds, 55% hits; inhibition, % at 8 µM; Mdm2-MdmX binding, luminescent assay; in the data active = inhibition above about 40%
FLuc counter: full-length luciferase inhibition in Mdm2/MdmX counter-screen. 6,200 compounds, 77% hits. inhibition, % at 8 µM. AID 504607. SaOS-2 full-length luciferase counterscreen, luminescence. shares compounds with Mdm2-MdmX inh;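 active = mean inhibition at 8 µM reaching about 37%, which flags the compound as non-specific, limit read from the data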;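 also: p53-null SaOS-2 cells with luciferase driven by a doxycycline-inducible promoter; compound on cells about two nights before reading with doxycycline added after day one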
MPTP counter: membrane potential counter-screen of mitochondrial pore inhibitors. shares compounds with MPTP block. isolated mitochondria, Rhodamine 123 fluorescence. inhibition, % at 10 µM. 5,000 compounds, 78% hits; in the data active = inhibition above about 22%
Of the large screens only hits and unclear results are named; the others gave an inactive call (follow-up assays come after a bar, where shown). The list is not random: actives were taken first. Their share in the collection is about 6.3%.

O=S(CC(O)c1ccccc1)c1ccccc1 (stereo unspecified)	none (no result: tim23-1 inh, Mdm2-MdmX inh, tim10-1 inh, TIM10 inh)
NC(Cc1ccccc1)c1csc(NC(=O)c2cccc(OC(F)(F)F)c2)n1 (stereo unspecified)	none (no result: tim23-1 inh, Mdm2-MdmX inh, tim10-1 inh, TIM10 inh)
O=[N+]([O-])c1ccc(NC(=S)NCCc2ccc(Cl)cc2)cc1	tim23-1 inh 65, Mdm2-MdmX inh 93, MPTP block 88, tim10-1 inh 65, TIM10 inh 72 | tim10-1 confirm 73 | TIM10 conf 85 | tim23-1 confirm 68 | Mdm2 MdmX conf 81 | FLuc counter 46 | MPTP counter 85
CNC(C)C(=O)NC(C(=O)NC(C)C(=O)NNc1ccccc1)C(C)C (stereo unspecified)	none (no result: tim23-1 inh, Mdm2-MdmX inh, tim10-1 inh, TIM10 inh)
Cc1ccc(-n2[nH]c(C)c(/C=N/Nc3ccc([N+](=O)[O-])cc3[N+](=O)[O-])c2=O)cc1	MPTP block 112, tim10-1 inh 49 | tim10-1 confirm 35 | MPTP counter 69
O=C(/C(=C/c1ccc(Cl)cc1)c1nc2ccccc2[nH]1)c1cccs1	tim23-1 inh 51, Mdm2-MdmX inh 81, MPTP block 66, tim10-1 inh 56, TIM10 inh 70 | tim10-1 confirm 39 | TIM10 conf 71 | tim23-1 confirm inactive | Mdm2 MdmX conf 100 | FLuc counter 51 | MPTP counter 75
N#C/C(N=Nc1ccccc1O)=N\Nc1ccccc1O	tim23-1 inh 82, Mdm2-MdmX inh 82, MPTP block 126, tim10-1 inh 65 | tim10-1 confirm 60 | tim23-1 confirm 66 | Mdm2 MdmX conf 94 | FLuc counter inactive | MPTP counter 44
CC(=O)N(C1=C(N2CCOCC2)C(=O)c2ccccc2C1=O)c1ccc(C(=O)O)cc1	none
COc1cc(C)c(NC(=S)Nc2ccc(Cl)c(Cl)c2)cc1OC	MPTP block 100, tim10-1 inh 45 | tim10-1 confirm inactive | MPTP counter 82
CCOC(=O)C1=C(CC)Nc2ccccc2N=C1NC(=O)Nc1ccc(Cl)c(Cl)c1	tim23-1 inh 76, Mdm2-MdmX inh 94, MPTP block 97, tim10-1 inh 79, TIM10 inh 70 | tim10-1 confirm 71 | TIM10 conf inactive | tim23-1 confirm 72 | Mdm2 MdmX conf 80 | FLuc counter 39 | MPTP counter 62
Cc1ccc(NC(=O)C(=O)c2c[nH]c3ccccc23)cc1	none
O=C(NNC(=S)Nc1ccc(Cl)cc1)c1ccccc1OC(F)F	MPTP block 73, tim10-1 inh 42 | tim10-1 confirm 39 | MPTP counter 86
CCOC(=O)C1(CCCc2ccccc2)CCN(Cc2nccn2CC)CC1	MPTP block 56, tim10-1 inh 41 | tim10-1 confirm inactive | MPTP counter 40
O=C(N/N=C/c1c[nH]c2ccccc12)c1cc(-c2ccccc2)n[nH]1	none
Cc1ccc(C)c(S(=O)(=O)C(C#N)c2nc3ccccc3nc2N2CCCC2)c1 (stereo unspecified)	none
CC(C)c1ccc(S(=O)(=O)Nc2ccc(SC(F)F)cc2)cc1	MPTP block 72, tim10-1 inh 50 | tim10-1 confirm 28 | MPTP counter 83
Cc1cccc(C)c1NC(=S)NCCSc1ccc(Cl)cc1	MPTP block 82, tim10-1 inh 42 | tim10-1 confirm inactive | MPTP counter 86
COc1ccc(Cc2c(-c3ccc(OC)c(OC)c3)nc3ccc(C)cn23)c(C)c1	none (no result: tim23-1 inh, Mdm2-MdmX inh, tim10-1 inh, TIM10 inh)
OC(COc1ccccc1)CN1CCC(Cc2ccccc2)CC1 (stereo unspecified)	none
CC1(C(=O)NCC(F)(F)F)CCN1C(=O)Cc1ccc(-c2ccccc2)cc1 (stereo unspecified)	none (no result: tim23-1 inh, Mdm2-MdmX inh, tim10-1 inh, TIM10 inh)

Bioassay records deposited in PubChem by Sanford-Burnham Center for Chemical Genomics.
